# Screens deposited in PubChem by National Center for Advancing Translational Sciences (NCATS).
# Sfp inh: inhibitors of Bacillus subtilis Sfp phosphopantetheinyl transferase; Q9F4F7; Biochemical Sfp PPTase activity, qHTS; Potency, µM, without a hit: largest response in the series, negative = inhibition, hits mostly inhibitors; hit rate 3.5% among 310,000;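 further: the enzyme is Sfp with the accession as filed and its product quenches rhodamine fluorescence; 0% = enzyme reaction without inhibitor and -100% = no enzyme wells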
#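 Fluorescence-quenching assay with 15 nM Sfp, 5 uM rhodamine-CoA and 12.5 uM BHQ-2-labelled ybbR peptide in pH 7.6 Hepes/MgCl2 buffer. Enzyme was pre-incubated with compound for 15 min at room temperature. Rate was taken from the 30-min fluorescence change (525/598 nm).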
# PLK1 PBD inh: blocks phosphopeptide binding to human PLK1 polo-box domain. Potency, µM, for the others: max response, negative = inhibition, hits mostly inhibitors. Plk1 PBD binding of FITC phosphopeptide, fluorescence polarization. AID 720504. P53350. hit rate 2.8% among 360,000; further: series mostly up to about 57 µM; on the % scale 0 is the no-effect control and ±100 the full control effect; nearly all actives have a fitted effect of over 65% in size
# BAZ2B block: blocks human BAZ2B; AlphaScreen BAZ2B-H3K14Ac peptide displacement; AID 504333; Q9UIF8; Potency, µM (top dose mostly 114 µM), inactives show top-dose activity change, negative = inhibition, usual class: inhibitors; hit rate 4.4% among 360,000; further: on the % scale 0 is the no-effect control and ±100 the full control effect; nearly all actives have a fitted effect of over 60% in size
#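 Multi-concentration screen (max 110 uM) measuring displacement of acetylated histone H3 peptide from BAZ2B by AlphaScreen, using 50 nM protein, 50 nM peptide and 10 ug/mL streptavidin donor plus Ni-chelate acceptor beads.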
# HP1b chromo inh: inhibitors of HP1-beta chromodomain binding to methylated histone tails; AlphaScreen HP1-beta / biotin-H3K9me3 peptide binding; Potency, µM (series often up to 114 µM), for inactives: top-dose activity change, negative = inhibition, actives largely listed as inhibitors; hit rate 0.56% among 390,000; further: nearly all actives have a fitted effect of over 70% in size
#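 Compound inhibition of the preformed complex between 50 nM HP1-beta and 50 nM biotinylated H3K9me3 peptide was read by AlphaScreen. Buffer was PBS pH 7.4 with 0.01% Tween-20. Incubations ran 30 min at room temperature, with 10 ug/mL donor/acceptor beads.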
# JMJD2A Tudor inh: inhibitors of human JMJD2A Tudor domain. O75164. AlphaScreen JMJD2A-Tudor / H3K4me3 peptide binding. Potency, µM (series often up to 114 µM), without a hit: at the top dose activity change, negative = inhibition, actives largely listed as inhibitors. hit rate 4.4% among 390,000. AID 504339; further: on the % scale 0 is the no-effect control and ±100 the full control effect; nearly all actives have a fitted effect of over 50% in size
# Target sequence (O75164 whole entry, looked up, the tested form may be a part): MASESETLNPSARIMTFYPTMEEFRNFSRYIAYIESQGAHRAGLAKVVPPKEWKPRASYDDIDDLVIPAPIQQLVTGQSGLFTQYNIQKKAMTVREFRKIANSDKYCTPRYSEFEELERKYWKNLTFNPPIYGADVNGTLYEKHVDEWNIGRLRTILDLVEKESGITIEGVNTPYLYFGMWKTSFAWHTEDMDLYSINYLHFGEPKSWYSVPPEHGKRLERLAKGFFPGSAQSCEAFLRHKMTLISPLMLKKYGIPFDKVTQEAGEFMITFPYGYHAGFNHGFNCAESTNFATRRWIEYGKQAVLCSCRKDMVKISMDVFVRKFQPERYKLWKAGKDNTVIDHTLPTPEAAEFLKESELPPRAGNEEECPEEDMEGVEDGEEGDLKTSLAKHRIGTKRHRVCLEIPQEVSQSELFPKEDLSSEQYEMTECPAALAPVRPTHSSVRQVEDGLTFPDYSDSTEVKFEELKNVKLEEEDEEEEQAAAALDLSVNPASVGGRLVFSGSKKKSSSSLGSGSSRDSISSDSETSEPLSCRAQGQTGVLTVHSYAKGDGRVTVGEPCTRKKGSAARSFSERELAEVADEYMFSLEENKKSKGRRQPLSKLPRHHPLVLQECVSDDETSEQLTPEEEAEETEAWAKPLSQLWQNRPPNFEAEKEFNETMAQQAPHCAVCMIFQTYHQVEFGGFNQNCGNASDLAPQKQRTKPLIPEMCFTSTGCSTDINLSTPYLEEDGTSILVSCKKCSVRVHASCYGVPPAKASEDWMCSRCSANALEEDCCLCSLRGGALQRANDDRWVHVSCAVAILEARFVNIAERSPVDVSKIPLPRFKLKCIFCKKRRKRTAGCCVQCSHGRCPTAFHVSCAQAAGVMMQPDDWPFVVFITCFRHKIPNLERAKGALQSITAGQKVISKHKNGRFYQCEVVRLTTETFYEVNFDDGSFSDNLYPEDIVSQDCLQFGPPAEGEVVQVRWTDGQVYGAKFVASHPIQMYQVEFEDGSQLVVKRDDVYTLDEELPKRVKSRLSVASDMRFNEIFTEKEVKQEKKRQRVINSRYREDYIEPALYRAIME
# G9a block: inhibitors of human histone lysine methyltransferase G9a; Q96KQ7; G9a H3K9 monomethylation, AlphaScreen, 2 h; Potency, µM (top dose mostly 102 µM), for inactives: at the highest dose activity, negative = inhibition, usual class: inhibitors; hit rate 8.8% among 350,000; AID 504332; further: on the % scale 0 is the no-effect control and ±100 the full control effect; nearly all actives have a fitted effect of over 75% in size
#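 AlphaScreen detection with an anti-monomethyl H3K9 antibody quantified product after a 2 h room-temperature reaction containing 500 nM biotinylated H3K9 peptide, 20 µM SAM and 20 nM enzyme, which had been preincubated 15 min with compound.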
# * marks the source's active call; other numbers are inactive results; ? = inconclusive; nt = no result given; ! = not confirmed by another sample; [ ] = dose if it differs, or a comment. A selection: hits, their analogues and other compounds. The true share with any hit is near 12%. The call rests on the fitted dose curve; in most records, active means well fitted curve in the direction sought with a large enough effect; inconclusive means small, poorly fitted or top-dose-only effect, or another doubt; inactive means no such curve, though single readings can be large; an effect the other way counts as inactive or inconclusive. Potency means the concentration at half of the fitted maximal effect.
SMILES,Sfp inh,PLK1 PBD inh,BAZ2B block,HP1b chromo inh,JMJD2A Tudor inh,G9a block
c1ccc(N2CCN(c3cnccn3)CC2)nc1,4%,-23%,2%,33%,2%,?
CC1CN(C(=O)CCC(=O)NCc2ccccc2)c2ccccc2S1 (stereo not given),-2%,-1%,11%,36%,-8%,nt
CC(C)[C@H](NC(=O)OCc1ccccc1)C(=O)OCC(=O)NCc1ccco1,nt,-17%,nt,-17%,?,nt
Cc1c(CCO)c(=O)n(-c2ccccc2)n1S(=O)(=O)c1ccc([N+](=O)[O-])cc1,-13%,?,-30%,17%,-5%[57.1 µM],?
CCC(O)CC(C(=O)NNc1ccccc1)C(=O)NNc1ccccc1 (stereo not given),5%,-13%,-2%,?,-16%,7.9µM*
Cc1cc(C)n2nc(CC(=O)NCc3ccc(F)cc3)nc2n1,-16%,27µM*,13%,9%,71µM*,?
COc1ccc(-c2nc(-c3cccc(C)c3)nc(N3CCN(C)CC3)c2C#N)cc1,11%,-2%,-7%[57.1 µM],9%,-19%,79µM*
O=C(O)c1ccc(Cl)c(S(=O)(=O)Nc2ccc(OCc3ccccc3)cc2)c1,7%,-4%,-13%,11%,-14%,40µM*
CC(=O)c1ccc(N2CCN(C(=O)c3ccco3)CC2)c(F)c1,6%,19µM*,-5%,-4%,-30%[11.4 µM],?
COc1cc(C(=O)N/N=C/c2ccccn2)cc(OC)c1OC,56µM*,5%,25µM*,4%,-23%,-2%
COc1cc2[nH]c(=S)nc(NCCCOC(C)C)c2cc1OC,-20%,-10%,50µM*,23%,?,45µM*
COc1cccc(OCc2nnc(SCc3cc(=O)[nH]c4ccccc34)o2)c1,-13%,24µM*,-26%,?,-8%[11.4 µM],-42%
Cc1cc(OCCN2CCOCC2)ccc1Cl,-2%,-10%,?,?,-100%,10µM*
CC1=NN(C(C#N)c2c(C)nn(Cc3ccccc3)c2C)C(C)(C)C1 (stereo not given),17%,-11%,-5%,29%,?,35µM*
CC(C)C1Cc2c(C#N)c(N)sc(=S)c2CO1 (stereo not given),28µM*,?,?,?,50µM*,7.9µM*
CCOCCc1nn2c(=O)cc(COC(=O)CNC(=O)c3cccc(C)c3)nc2s1,nt,nt,-20%,76%,-20%,13%[59 µM]
CN(Cc1ccccc1)Cc1ccccc1,24%,nt,nt,nt,nt,-2%[12.7 µM]
O=C(O)c1cccc2c1/C(=N/O)c1ccccc1-2,nt,-12%,nt,11%,-15%,nt
COc1ccc(CN(C)CC(O)COc2ccc(-c3ccccc3)cc2)cc1OC (stereo not given),-13%,-16%,79µM*,50µM*,35µM*,40µM*
O=C(Nc1ccc(Oc2ccccc2)nc1)C1CCCCN1Cc1ccc(O)cc1 (stereo not given),5%,nt,-18%,nt,nt,-14%
CC(C)OCCCNC(=O)CCCn1c(SCC(=O)c2ccc(F)cc2)nc2c(sc3ccccc32)c1=O,nt,nt,-4%,27%,-14%,-31%[59 µM]
CSC(=Nc1ccc(Cl)cc1)N[n+]1ccccc1,-4%,-8%,-29%,-3%,-11%,2µM*
CS(=O)(=O)N(Cc1ccccc1)c1ccc(C(=O)N2CCN(c3cccc(Cl)c3)CC2)cc1,8%,2%,1%,10%,-21%,11%[59 µM]
Fc1ccc(-c2ccnc(=S)[nH]2)cc1,20µM*,9.5µM*,2%,16%,5%,-49%[12.7 µM]
CCOP(=O)(OCC)C(NC(C)=O)C(=O)c1ccccc1 (stereo not given),20%,-15%,-11%,32%,-8%,-28%
SMILES,Sfp inh,PLK1 PBD inh,BAZ2B block,HP1b chromo inh,JMJD2A Tudor inh,G9a block
N#Cc1ccc(/C=C/C(=O)c2cccnc2)cc1,50µM*,?,nt,17%,-28%,25µM*
CCCC1=C(C(=O)OCC)C(c2cc(Cl)cc(OC)c2OCC(=O)OCC)NC(=O)N1 (stereo not given),-4%,30µM*,-5%,-17%,-12%[11.4 µM],24%[59 µM]
Cc1ccc(N/C=C2/Sc3ccccc3NC2=O)cc1,0%,8%,-23%,56%,-16%,-48%
N#CC(=C=[N-])c1nc2ccccc2nc1-[n+]1ccccc1,5%,27µM*!,-17%,-17%,-19%[57.1 µM],?
Nc1cccc2nc3ccccc3cc12,1%,-3%,7%,26%,0%,-20%[59 µM]
Cc1c(Cl)cccc1NC(=O)N1CCC(CN2CCCC2)CC1,nt,nt,0%,29%,4%,-3%[59 µM]
NC(=O)Cn1c(=O)n(C2CCCCC2)c(=O)c2c3c(sc21)CCCCC3,50µM*,-10%,-7%,-10%,-12%,9%
COc1ccccc1Sc1nc(-c2ccccn2)ncc1OC,-3%,3%,22µM*,37%,89µM*,?
CN(C)S(=O)(=O)n1cc(/C=C(\NC(=O)c2ccccc2F)C(=O)N2CCOCC2)c2ccccc21,9%,19µM*,-2%,17%,?,-9%
Cc1ccc(NC(=S)Nc2ccc3nc(-c4ccccn4)c(-c4ccccn4)nc3c2)cc1C,-18%,-25%,?,-23%,?,7.9µM*
Cc1ccc(Nc2nnc(SCC(=O)Nc3cccc(S(=O)(=O)NC4=NCCCCC4)c3)s2)c(C)c1,-17%,-6%,-25%,5%,-26%,40µM*
CCCN1CCC(NC(=O)CC2C(=O)NCCN2Cc2cccc(OC)c2)CC1 (stereo not given),13%,-7%,10%,26%,-15%,19%
COc1ccc(CN2CCCN(CC(=O)Nc3cc(C)ccc3C)S2(=O)=O)cc1,nt,nt,-2%,36%,-10%,3%[59 µM]
CCOC(=O)c1ccc(/C=C2/C=C(c3ccccc3)N(c3ccc(Cl)c(C(=O)O)c3)C2=O)cc1,?,18%,50µM*,-21%,?,11µM*
O=C(Nc1ccccc1Br)C(Cc1ccccc1)NS(=O)(=O)c1cccc2nsnc12 (stereo not given),nt,nt,nt,23%,-29%,-44%[59 µM]
Cc1ccccc1NC(=O)CCS(=O)(=O)c1ccc(Br)s1,6%,-20%,?,-33%,-24%,45µM*
Cc1ccc(C(=O)CC2(O)C(=O)N(Cc3ccccc3F)c3ccccc32)cc1 (stereo not given),nt,nt,?,17%,-20%,-23%[59 µM]
CN1CCN(C2=C(NS(=O)(=O)c3cccs3)C(=O)c3ccccc3C2=O)CC1,3%,-12%,-15%,-14%,-19%,?
NC(=O)CC[C@@H]1NC(=O)[C@@H]2CCCN2C(=O)c2cc([N+](=O)[O-])cc(I)c2NCCC[C@@H](C(=O)NC(CC(=O)O)C(N)=O)NC1=O (stereo not given in full),21%,-1%,-3%,21%,-12%,?
CCCC(=O)C1=C(N(C)c2ccccc2)CC(C)(C)CC1=O,9%,-3%,6%,27%,-8%,18%
